# High-throughput results: PubChem, National Center for Advancing Translational Sciences (NCATS)
# Nrf2 ARE act – qHTS of Nrf2 Activators; AREc32 ARE-luciferase reporter (MCF7-derived line), luminescence, 24 h; Potency, µM (highest dose often 46.1 µM), hits mostly activators; 410,000 compounds, 0.31% hits; AID 624171, 2012; also: nearly all actives have a fitted effect of over 65% in size
#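 ARE activation measured as luciferase luminescence (Steady-Glo, 30 min RT) in AREc32_Fluc cells after 24 hr compound exposure at 37 deg C, 5% CO2; cells seeded overnight at 1000/well in OPTI-MEM, 5% FBS.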
# ATXN2 expr inh – Primary qHTS for Inhibitors of ATXN expression | HEK-293 ATXN2-luciferase reporter, luminescence, 24 h | Potency, µM (highest dose often 57 µM), actives largely listed as inhibitors | 360,000 compounds, 0.72% hits | AID 1745845, 2022; also: nearly all actives have a fitted effect of over 55% in size
#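 ATXN2-luciferase reporter cells (luciferase flanked by upstream and downstream ATXN2 gene portions) were treated 24 h at 37 °C with compounds at up to 57 uM. SteadyGlo luminescence gave expression; GF-AFC fluorescence gave viability.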
# A549 tox – Nrf2 qHTS screen for inhibitors: counterscreen for cytotoxicity; A549 ARE-Fluc cells, CellTiter-Fluor viability, 18-24 h; 390,000 compounds, 0.16% hits; Potency, µM (highest dose often 46 µM), usual class: inhibitors
#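 A549 ARE_Fluc cells in 5% FBS OPTI-MEM were exposed to compounds in concentration-response for 18-24 h at 37 deg C. Viability was read by CellTiter-Fluor fluorescence (Ex 405/Em 525) after 30 min, before the luciferase read.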
# Nrf2 inh – Nrf2 qHTS screen for inhibitors; 360,000 compounds, 2.1% hits; A549 ARE-Fluc reporter, luciferase luminescence, 18-24 h; AID 504444, 2011; Potency, µM (series often up to 46 µM), most hits filed as inhibitors; also: nearly all actives have a fitted effect of over 60% in size
#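 A549 ARE_Fluc cells (5000/well, 5% FBS OPTI-MEM) pre-incubated 2 h, then treated with compounds 18-24 h at 37C/5% CO2 in concentration-response. CellTiter-Fluor viability read first; BugLite luciferase luminescence after 15 min at room temperature gives Nrf2 activity.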
# S2 tox – Viability Counterscreen for Primary qHTS for Inhibitors of ATXN expression; 400,000 compounds, 0.49% hits; S2 cells (HEK-293 line with an ATXN2-luciferase reporter) viability, CellTiter-Fluor protease fluorescence, 24 h; Potency, µM (titrated, usually from 56.7 µM), hits mostly cytotoxic; AID 651635, 2014; also: nearly all actives have a fitted effect of over 40% in size
# Hits are given with their value; 0 = inactive; ? = inconclusive; - = no result shown; [ ] = dose if it differs, or a comment. Compounds with a hit are over-represented: about 2.9% of the library has one in this group of screens. Calls follow the shape of the dose curve; as a rule, active = well fitted curve in the direction sought with a large enough effect; inconclusive = small, poorly fitted or top-dose-only effect, or another doubt; inactive = no such curve, though single readings can be large; an effect the other way counts as inactive or inconclusive.
SMILES,Nrf2 ARE act,ATXN2 expr inh,A549 tox,Nrf2 inh,S2 tox
Cn1nnnc1Sc1ncnc2scc(-c3ccc(C(=O)OC(C)(C)C)cc3)c12,-,-,0,0,-
N#Cc1c(NCCN)nc(-c2ccco2)c2c1CCCC2,0,13µM,0,?,0
CN(C)c1ccc(-c2cc[nH]c(=O)c2N)cc1,-,-,0,0,-
COc1cc(CN2CCC3(CC2)CC3C(=O)Nc2ccc3sc(C)nc3c2)ccc1F (configuration not stated),-,-,-,-,0
C/C(=N\NC1=NCCN1)c1ccc(N)c([N+](=O)[O-])c1,0,0,0,0,0
CC(=O)c1c(C)[nH]c(C(=O)OCc2cccc(Cl)c2)c1C,0,0,0,?,0
O=c1[nH]c2ccccc2n1CCCN1CCN(C(c2ccccc2)c2ccccc2)CC1,-,31.6µM,-,-,?
Cc1cccc(N2CCN(C(=O)c3cn(C)c4ccc(S(=O)(=O)N(C)C)cc4c3=O)CC2C)c1 (configuration not stated),0,0,0,0,0
O=C(NCCc1ccccc1)c1ccc2c(c1)OCCO2,0,2.51µM,0,?,0
Cc1ccc(NC2=C/C(=N/S(=O)(=O)c3cccs3)c3ccccc3C2=O)cc1,0,7.9µM,?,?,7.9µM
COCCOC(=O)C1=C(C)NC(SCC(=O)NC(C)(C)C)=C(C#N)C1c1ccco1 (configuration not stated),0,0,0,0,0
O=C(Nc1ccc(N2CCN(c3ccc(C(F)(F)F)cn3)CC2)nc1)c1cccs1,0,?,0,?,0
COc1ccccc1Nc1nc(-c2c(C)nc3ncccn23)cs1,0,0,?,12µM,?
CCn1cc(CN2Cc3ccccc3OC(c3ccccc3OC)C2)c(C)n1 (configuration not stated),-,-,-,-,0
CC(NC(=O)C1CC1)c1nnc2n1CCN(Cc1cccc(F)c1F)CC2 (configuration not stated),-,-,-,-,0
COC(=O)c1c(C)oc2ccc(N(C(C)=O)S(=O)(=O)c3ccccc3)cc12,0,0,?,?,0
Fc1ccc(NC(=S)N2CCN(C/C=C/c3ccccc3)CC2)c(F)c1,0,-,0,21µM,0
C[C@@H]1C[C@H]2[C@@H]3CCC4=CC(=O)C=C[C@]4(C)[C@@]3(F)[C@@H](O)C[C@]2(C)[C@@]1(O)C(=O)COP(=O)(O)O,0,0,0,0.023µM,0
COc1cc(NC(=O)c2ccccc2Cl)ccc1NC(=O)c1cccs1,0,0,0,?,0
Cc1cc2c(NC3CCCCC3)ncnc2s1,0,0,0,12µM,0
C=CC(=O)N1C/C(=C/c2ccccc2)C(=O)/C(=C\c2ccccc2)C1,?,6.7µM,?,?,9.5µM
COc1ccc(C(=O)O)cc1COc1ccc(NC(C)=O)cc1,-,-,0,0,-
Cn1ncc2ccc(-c3ccc4ncnc(NCc5cccs5)c4c3)cc21,-,-,0,0,-
Cc1ccc(CNc2ncnc3sc(C(=O)N4CCC(N5CCCC(O)C5)CC4)c(C)c23)o1 (configuration not stated),-,-,-,-,0
Cc1ccc(C(=O)Nc2cccc(C(F)(F)F)c2)cc1NC(=O)c1c[nH]c2cc(C(F)(F)F)ccc2c1=O,0,0,0,0,0
SMILES,Nrf2 ARE act,ATXN2 expr inh,A549 tox,Nrf2 inh,S2 tox
COc1cnc(-c2ccccn2)nc1NC(C)C,0,?,?,15µM,?
CC(=O)c1cccc(NC(=O)c2cccc(S(=O)(=O)N(C)C)c2)c1,0,0,0,0,0
Cc1cc(F)ccc1S(=O)(=O)Nc1ccccc1C(=O)Nc1ccccc1N1CCOCC1,0,0,0,21µM,0
CC1CN(C(=O)c2ccc(S(=O)(=O)Nc3cccc(C(F)(F)F)c3)cc2)CC(C)O1 (configuration not stated),0,0,0,13µM,0
COCCN(Cc1cc2cc(C)cc(C)c2nc1Cl)C(=O)Nc1ccccc1,0,0,0,0,0
Cc1cccc(C(=O)N2CCC(=O)N(C(COCc3cccc(C(F)(F)F)c3)Cc3ccccc3)CC2)c1 (configuration not stated),0,0,?,?,32µM
Cc1cccnc1NC(=O)c1ccc([N+](=O)[O-])o1,22µM,0,0,?,?
CC1CCN(Cc2c(C(=O)N/N=C/c3ccccc3O)nnn2-c2nonc2N)CC1,0,3.16µM,0,?,0
Cc1ccc2c(c1)CN(CCNC(=O)C(C)Oc1ccccc1)CC(C)O2 (configuration not stated),-,-,-,-,0
O=c1ccncn1C1OC(CO)C(O)C1O (configuration not stated),0,0,0,0,0
CC(C)NC(=O)c1ccc(-n2c(-c3ccccc3)cc3c2CCCCC3)cc1,13µM,-,0,?,-
COc1cc(-c2cc3nc(NCc4cccc(Cl)c4)ccn3n2)cc(OC)c1OC,0[9.22 µM],13µM,-,-,?
Cc1ccc(CN2C[C@H](Sc3ccccn3)C[C@H]2C(=O)Nc2ccc3sc(C)nc3c2)cc1,-,-,-,-,0
OC1CCC(Nc2ncc3nc(Nc4c(F)cc(F)cc4F)n([C@@H]4CCOC4)c3n2)CC1 (some centres not stated),-,0,-,-,-
O=C(NCCc1ccccc1)c1ccc2c(c1)OCCCO2,0,0.708µM,0,2.06µM,0
CCCCCCCC(=O)Nc1ccc(C(=O)N/N=C/c2cccc([N+](=O)[O-])c2)cc1,0,?,0,0,7.94µM
Cc1ccc(S(=O)(=O)N2CCN(C(=O)c3cc(S(=O)(=O)N4CCOCC4)ccc3Cl)CC2)c(C)c1,0,-,0,21µM,0
COc1cccc(/C=N/NC(=O)c2cc3c(OC)ccc(OC)c3[nH]2)c1O,0,-,0,?,0
Cc1nc2cc(-c3cccc(F)c3)nn2c(C)c1CCC(=O)NC(C)CCc1ccco1 (configuration not stated),0,?,0,0.82µM,0
COc1ccccc1C(=O)N(Cc1nc(-c2ccc(Cl)cc2)no1)C(C)C,0,?,0,21µM,0
CCCCOC(=O)/C=C\C(=O)NC(N)=O,16µM,?,0,0,0
CCOC(=O)C1=C(Cc2ccc(Cl)cc2)C(=O)c2ccccc2C1=O,?,20µM,0[1.84 µM],?,-
CC(=O)OC1C(C)OC(Oc2c(-c3ccc(O)cc3)oc3cc(O)cc(O)c3c2=O)C(O)C1OC(C)=O (configuration not stated),-,0,-,-,-
CC(O)C1C(=O)N2C(C(=O)O)=C(SC3CNC(C(=O)N(C)C)C3)C(C)C12 (configuration not stated),-,0,-,-,-
Cc1ccc(NS(=O)(=O)c2ccc3c(c2)CCC(=O)N3)cc1Cl,-,-,0,0,-
O=S(=O)(Nc1cccc(-c2cn3cccnc3n2)c1)c1ccc(F)cc1,0,0,0,16µM,0
